In PubChem BioAssay AID504467 (National Center for Advancing Translational Sciences (NCATS), 2011):
Among all 330,000 compounds or so, about 7,700 (2.3%) were called active. Another 26% or so got no clear call; they are omitted. Only a selection was taken, and actives are over-represented in it overall. Values without a mark were called inactive. The call rests on the fitted dose curve; in most records, active means well fitted inhibition curve with a large enough effect; inconclusive means small, poorly fitted or top-dose-only effect, or effect the other way; inactive means flat fitted curve, though single readings scatter.

Test: qHTS screen for small molecules that inhibit ELG1-dependent DNA repair in human embryonic kidney (HEK293T) cells expressing luciferase-tagged ELG1; further: nearly all actives have a fitted effect of over 55% in size
Details: HEK293T ELG1-luciferase reporter, luminescence, 16 h, DNA damage induced by 5-fluorouridine; series mostly up to 46.1 µM; activity change, negative = inhibition: at the top concentration
How it was run: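 HEK293T cells expressing luciferase-tagged ELG1 (2,000/well) received 5-Fluorouridine plus compound or DMSO for 16 hr at 37 °C. Luciferase was read by ONE-Glo luminescence after 30 min at room temperature.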
On the % scale 0 is the no-effect control and ±100 the full control effect; potency means the concentration at half of the fitted maximal effect.

Row | SMILES | Potency | activity change, negative = inhibition [%]
1 | CCCCn1c(SCC(=O)NCCc2ccc(OC)c(OC)c2)nc2c1c(=O)n(C)c(=O)n2C | – | 1.48
2 | COc1ccc2c(CN3CCN(S(=O)(=O)c4cccs4)CC3)cc(=O)oc2c1 | 23.1 µM (active) | –
3 | NC(=O)Nc1ccc(C(=O)OCC(=O)NC2CCCc3ccccc32)cc1 (stereo not drawn) | – | 3.15
4 | COc1ccc(C(CNC(=O)COc2ccc([N+](=O)[O-])cc2)N2CCCCC2)cc1 (stereo not drawn) | – | 18.2
5 | Cc1ccc(N2C(=O)N3[C@@H]4c5ccccc5OC[C@@H]4[C@@H](c4ccccc4)[C@@]3(C)C2=O)cc1 | – | -0.661
6 | CN(C)CCn1c2c(c(SCC(=O)NCc3ccccc3)nc1=O)CCC2 | – | 13.9
7 | O=C(c1cccc(C(=O)N2CCN(c3ccc(F)cc3)CC2)c1)N1CCN(c2ccc(F)cc2)CC1 | 18.4 µM (active) | –
8 | CC(Cc1ccccc1)C(=O)N(C)Cc1ccccc1 (stereo not drawn) | – | -7.66
9 | CC(C)N(C(=O)[C@H]1C[C@H](CC(=O)NCCC2=CCCCC2)C(=O)N2CCc3c([nH]c4cc(CCC(=O)N(C)C)ccc34)[C@]12C)C(C)C | – | -10.1
10 | CCN(Cc1ccccc1)C(=O)Cc1ccc(OC)c(S(=O)(=O)N2CCOCC2)c1 | – | -2.15
11 | CCOC(=O)N1CCN(CC(=O)Nc2ccc(F)cc2)CC1 | – | 15.5
12 | CSc1ncccc1C(=O)Nc1cccc(S(=O)(=O)N2CCOCC2)c1 | – | 13.4
13 | COc1ccccc1N1CCN(C(=O)c2cc3c(-c4ccc(Cl)cc4)nn(C)c3s2)CC1 | 11.6 µM (active) | –
14 | O=C(Nc1ccc(S(=O)(=O)Nc2ncccn2)cc1)C12CC3CC(CC(C3)C1)C2 | – | 12.4
15 | COc1ccc(CCN(C(=O)COc2ccccc2)c2nc(-c3ccccc3)cs2)cc1OC | 23.1 µM (active) | –
16 | COc1ccccc1NC(=O)CSc1nnc(CNC(=O)c2ccccc2F)o1 | – | 0.554
17 | O=C(Nc1ccc(-c2csc(Nc3cccc(C(F)(F)F)c3)n2)cc1)c1cccc(C(F)(F)F)c1 | 10.3 µM (active) | –
18 | CC(=O)NC12CC3CC(C1)CC(C(=O)N1CCN(S(=O)(=O)c4cccs4)CC1)(C3)C2 | – | -2.67
19 | CN(CC(=O)Nc1ccc(F)cc1)CC(=O)N1CCCCC1 | – | -11.1
20 | CCCNC(=O)c1c(N)n(-c2ccc(S(N)(=O)=O)cc2)c2nc3ccccc3nc12 | – | 6.21
21 | Cc1cc(-n2nc(C)cc2C)n2nc(C)c(-c3ccccc3)c2n1 | – | -15.9
22 | CCOc1ccccc1NC(=O)Cn1nnc(C(=O)NCc2cccs2)c1N | – | 25
23 | COc1ccc(Br)cc1CN(C)C(=O)C1CC(=O)N(C2CCCC2)C1 (stereo not drawn) | – | -4.6
24 | CCOC(=O)CC1(NC(=O)c2cc(COc3cncc(Cl)c3)on2)CCCCC1 | – | -8.66
25 | CCCSc1nc2sc3c(c2c(=O)n1-c1ccc(OC)cc1)CCN(C)C3 | – | -16

Row | SMILES | Potency | activity change, negative = inhibition [%]
26 | Cc1cccc2cc(CN(Cc3nnnn3Cc3ccccc3)C3CCCC3)c(=O)[nH]c12 | 20.6 µM (active) | –
27 | Cc1cccc(NC(=O)CSc2nc3[nH]ncc3c(=O)[nH]2)c1 | – | 13
28 | C#CCOCCOCCOCCNc1nc(N2CCN(C(=O)[C@H](CCC(=O)O)n3cc(CN)nn3)CC2)nc(N2CCN(C(=O)[C@H](CCC(=O)O)n3cc(CN)nn3)CC2)n1 | – | 7.9
29 | C=C(C)COc1ccc(-c2ncncc2-c2ccc(OC)cc2)c(O)c1 | 16.4 µM (active) | –
30 | O=C(Nc1cc(-c2nc3ncccc3o2)ccc1Cl)c1ccco1 | – | -14.8
31 | O=C1C=C(c2cccc(Cl)c2)C[C@@H](c2ccc(F)cc2)C1 | – | 3.63
32 | COc1ccc(C)cc1N(C(=O)Cn1nnc(-c2ccc(C)o2)n1)C(C(=O)NC1CCCC1)c1ccncc1 (stereo not drawn) | – | 0.49
33 | CC(C)C(=O)Nc1cccc(NC(=S)NC(=O)C(c2ccccc2)c2ccccc2)c1 | 16.4 µM (active) | –
34 | Cc1nc2cc(C(F)(F)F)ccc2n1CCNc1nc(-c2cc(Cl)c(N)c(Cl)c2)cs1 | – | -16
35 | Cc1ccc(S(=O)(=O)N(Cc2ccccc2)c2ccccn2)cc1[N+](=O)[O-] | – | 3.26
36 | CCOC(=O)C1=C(C)N=c2s/c(=C\C(=O)OC)c(=O)n2C1c1ccc(OC)cc1 (stereo not drawn) | – | 7.84
37 | Cc1nn(-c2ccccc2)c(C)c1/C=N/NC(=O)CSc1nc2ccccc2c(=O)n1-c1ccccc1 | 16.4 µM (active) | –
38 | Cc1ncoc1C(=O)N1CCCC(C(=O)c2ccc3c4c(cccc24)CC3)C1 (stereo not drawn) | 16.4 µM (active) | –
39 | CCC(=O)Nc1ccc(C(=O)CSc2nnc(CNc3ccc(Cl)cc3)o2)cc1OC | 11.6 µM (active) | –
40 | CCCCNC(=O)c1ccccc1NC(=O)C1=C(C)OCCS1 | – | 1.59
41 | Cn1c(CNC(=O)c2ccco2)nnc1SCC(=O)N1CCN(c2ccccc2)CC1 | – | -13.3
42 | Cc1ccc(C(=O)NCC(=O)O)cc1S(=O)(=O)N1CCCCC1 | – | 12.5
43 | CSc1cccc(NC(=O)CN2C(=O)COc3ccc(S(=O)(=O)N4CCOCC4)cc32)c1 | – | 3.54
44 | COc1cccc(CNC(=O)CN2C(=O)NC(Cc3ccccc3)(c3ccccc3)C2=O)c1 (stereo not drawn) | – | -5.01
45 | O=C(Nc1nnc(-c2ccco2)o1)c1ccc(S(=O)(=O)N2CCOCC2)cc1 | – | -19.6
46 | C/C=C/c1ccc(OCC(=O)OCC(=O)Nc2c(C)nn(-c3ccccc3)c2C)c(OC)c1 | – | 12.9
47 | COCCN(CCOC)S(=O)(=O)NC[C@H]1O[C@@H](n2cnc3c(N)ncnc32)[C@H](O)[C@@H]1O | – | -3.78
48 | CNC(=O)c1ccc(NC(=O)c2cccc(C(F)(F)F)c2)cc1 | – | 10.3
49 | CC[C@]1(C(=O)OC)[C@H]2C(=O)N(C)C(=O)[C@H]2[C@H]2CN(C)C(=NCc3ccccc3)N21 | – | 0.774
50 | Cc1ccc(NS(=O)(=O)c2ccc3c(c2)n(C)c(=O)c(=O)n3C)c(C)c1 | – | -5.16

Row | SMILES | Potency | activity change, negative = inhibition [%]
51 | CN(C(=O)COC(=O)Cc1ccccc1[N+](=O)[O-])C1CCS(=O)(=O)C1 (stereo not drawn) | – | 0
52 | O=C(COc1ccc([N+](=O)[O-])cc1Cl)Nc1ccc2[nH]c(=O)[nH]c2c1 | – | -1.89
53 | CCCSc1ccc([C@H]2N[C@@](Cc3ccccc3)(C(=O)OC)[C@H]3C(=O)N(C)C(=O)[C@@H]23)cc1 | – | -4.02
54 | CN(CC(=O)Nc1ccc(Cl)cc1)CC(=O)Nc1cccc2ccccc12 | – | 1.03
55 | Cc1cc(Nc2ccc(Cl)cc2)nc(N2CCOCC2)n1 | – | -11.5
56 | c1ccc(-n2nnnc2NC2CCCCCC2)cc1 | – | -0.841
57 | COc1ccc(C(=O)N2CCc3cc(OC)c(OC)cc3C2c2cccc([N+](=O)[O-])c2)cc1 (stereo not drawn) | – | -3.07
58 | Cc1cc(C)n2nc(C(=O)Nc3cccc(S(=O)(=O)N4CCOCC4)c3)nc2n1 | – | 14.6
59 | C=CCn1c(SCC(=O)NCc2ccccc2)nnc1-c1cc(Br)ccc1O | 13 µM (active) | –
60 | COc1cccc(CC(=O)Nc2nc(-c3ccc(OC)c(OC)c3)cs2)c1 | 25.9 µM (active) | –
61 | O=C(Cc1ccc([N+](=O)[O-])cc1)Nc1ccc(C(=O)N2CCOCC2)cc1 | – | -15
62 | Cc1ccc(S(=O)(=O)N2CCN(C(=O)COC(=O)CNC(=O)c3ccc(C(C)(C)C)cc3)CC2)c(C)c1 | – | 0
63 | CCOC(=O)CN(Cc1ccc(OC)c(OC)c1)S(=O)(=O)c1ccc(OC)cc1 | – | 3.12
64 | COc1ccc(CCNC(=O)CSCc2ccc(Br)cc2)cc1OC | – | -25.8
65 | O=C(NC1CCCCC1)C1CCCN(S(=O)(=O)c2cccs2)C1 (stereo not drawn) | – | 7.89
66 | O=C(NNc1c2ccccc2nc2ccccc12)c1cc2ccccc2cc1O | 13 µM (active) | –
67 | COc1cc(OC)nc(S(C)(=O)=O)n1 | – | -6.22
68 | CN(C)c1cc[n+](Cc2ccccc2)cc1 | 8.2 µM (active) | –
69 | CCn1c(Cc2ccc(OC)cc2)nnc1SCC(=O)Nc1ccc(N2CCOCC2)cc1 | – | 6.69
70 | Cc1ccc(NC(=O)c2ccccn2)cc1S(=O)(=O)N1CCOCC1 | – | 5.46
71 | CCOc1cccc(NC(=O)CC#N)c1 | – | -2.32
72 | COc1cc(-c2n[nH]c(=S)n2Cc2ccccc2)cc(OC)c1OC | – | -2.15
73 | CC1CCC(NC(=O)CN(C)S(=O)(=O)c2ccc3c(c2)c(=O)n(C)c(=O)n3C)CC1 (stereo not drawn) | – | 2.58
74 | CC(NC(=O)COC(=O)c1ccc2c(c1)OCO2)c1ccccc1 (stereo not drawn) | – | 2.17
75 | CCOc1ccccc1NC(=O)CCS(=O)(=O)c1cccc2nsnc12 | – | -1.26

Row | SMILES | Potency | activity change, negative = inhibition [%]
76 | COc1ccc(CNC(=O)C(c2ccc(O)cc2)N(Cc2ccco2)C(=O)c2snc(C(N)=O)c2N)cc1 (stereo not drawn) | 6.51 µM (active) | –
77 | CC(=O)N1c2ccc(S(=O)(=O)N3CCC(C(=O)NC4CCCC(C)C4C)CC3)cc2CC1C (stereo not drawn) | – | 0
78 | CCOc1ccc(NC(=O)COc2ccc(C(=O)N3CCC(C(N)=O)CC3)cc2OC)cc1 | – | 0.553
79 | COc1ccc2c(c1OC)C(=O)OC2Nc1nc(-c2ccccc2)cs1 (stereo not drawn) | 9.2 µM (active) | –
80 | Cc1ccc(/C=C2/SC(=S)N(CCC(=O)NCCCN3CCOCC3)C2=O)cc1 | – | 3.39
81 | CC(=O)Nc1ccc(S(=O)(=O)NC(C)C(=O)OCCOc2ccc(F)cc2)cc1 (stereo not drawn) | – | 7.42
82 | Cc1nc(-c2ccc(F)cc2)c(CC(=O)Nc2cccc(S(=O)(=O)N3CCOCC3)c2)s1 | – | -9.34
83 | CCOc1ccc(CC(=O)NCCS(=O)(=O)N2CCN(c3ccccc3)CC2)cc1 | – | -28.2
84 | COC(=O)C1=C(C)NC2=C(C(=O)c3ccccc32)C1c1ccc(-c2ccc(C(=O)O)cc2)o1 (stereo not drawn) | 20.6 µM (active) | –
85 | CCOC(=O)C1CCN(C(=O)Cn2nc(C)c3c(C)n(-c4ccccc4)nc3c2=O)CC1 | – | 3.06
86 | O=C(c1c(Cl)cccc1Cl)N1CCN(c2cccc3[nH]ccc23)CC1 | 18.3 µM (active) | –
87 | CC(=O)c1cccc(OCC(=O)OCC(=O)Nc2cc(S(=O)(=O)N3CCCCC3)ccc2C)c1 | – | 1.04
88 | COc1cccc2c(N/N=C/c3ccco3)cc(C)nc12 | – | 17.8
89 | C=CCn1c(SCC(=O)NC(=O)Cc2ccccc2)nc2ccccc2c1=O | – | 3.04
90 | CCc1ccc(NC(=O)Cn2nnc(C(=O)NCc3ccc(OC)cc3)c2N)cc1 | – | 17.6
91 | CCCN(CC1CC1)C(=S)NC(=O)c1ccccc1Br | – | -17.4
92 | Cc1ccc(Oc2ccc(N)cc2)cc1 | – | 18.9
93 | COc1ccccc1-c1nnc2n1N=C(c1ccc(OC(F)F)c(OCC3CC3)c1)CS2 | – | 8.85
94 | Cc1nc2ccccc2c2oc(C(=O)NCC3CCCO3)cc12 (stereo not drawn) | 20.6 µM (active) | –
95 | COc1ccccc1Oc1nc(-c2cccnc2)nc2ccccc12 | – | 6.54
96 | Cc1cccc(/C=N/NC(=O)CNc2cccc3ccccc23)n1 | – | 22.4
97 | COc1cc(-c2noc(C3CCCN(S(=O)(=O)c4cccc(Cl)c4)C3)n2)cc(OC)c1OC (stereo not drawn) | 20.6 µM (active) | –
98 | C=CCSc1nsc(NC(=O)Nc2cccc(C(C)=O)c2)n1 | 7.3 µM (active) | –
